Measured values: PubChem BioAssay (NCI)
The panel holds about 83,000 compounds, 20% with a hit somewhere; the sample as a whole holds those more often.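 Cells were grown in 96-well plates and exposed to the test compound at a single concentration for 48 hours; results are reported as percent growth, with values below 10 considered active.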 Unmarked numbers belong to inactive results. Active and inactive are the calls of the source.

Legend:
Assay in all cases: NCI-60 one-dose screen, 48 h (100 = growth as untreated, 0 = no growth, -100 = all killed)
Details in all cases: 10 µM unless noted
[1] = test system: NCI-H23 lung
[2] = test system: NCI-H226 lung
[3] = test system: NCI-H322M lung
[4] = test system: HOP-62 NSCLC
[5] = test system: NCI-H460 lung
[6] = test system: HOP-92 NSCLC
[7] = test system: NCI-H522 lung
[8] = test system: A549/ATCC NSCLC
[9] = test system: 786-0 renal
[10] = test system: COLO 205 colon
[11] = test system: DU-145 prostate
[12] = test system: K-562 leukemia
[13] = test system: MALME-3M melanoma
[14] = test system: MDA-MB-231 breast
[15] = test system: RXF 393 renal
[16] = test system: SF-268 CNS
[17] = test system: SF-295 CNS
[18] = test system: SF-539 CNS
[19] = test system: UACC-257 melanoma
[20] = test system: M14 melanoma

SMILES | growth [1] | growth [2] [%] | growth [3] [%] | growth [4] | growth [5] [%] | growth [6] | growth [7] | growth [8] [%] | growth [9] | growth [10] | growth [11] | growth [12] | growth [13] | growth [14] | growth [15] | growth [16] [%] | growth [17] | growth [18] | growth [19] | growth [20] [%]
Cn1ncc2ncc(-c3ccc4ncc(C#N)c(N5CCc6cc(F)c(Cl)cc65)c4c3)cc21 | 46.8% | 24.7 | 38.9 | 22.3% | 38.5 | 7.43% (active) | 20.3% | 27.8 | 21.8% | 51.4% | 30% | 39.7% | 39.5% | 26.7% | -17.4% (active) | 49.7 | 22.9% | 27.1% | 54.9% | 44.9
Cc1ccc2c(n1)C(=O)C(Cl)=C(Nc1ccc(C(C)C)cc1)C2=O | -56.9% (active) | 61.4 | 84.4 | 126% | 79.7 | 17.1% | -13.7% (active) | 67.8 | 75.6% | 111% | 16.2% | 0.714% (active) | -33.9% (active) | -41% (active) | -93.6% (active) | 77.1 | 82.8% | 96.2% | -70.3% (active) | 25.6
CC(=O)C1=C(C)NC(NNc2ccccc2)=NC1c1ccc([N+](=O)[O-])cc1 (stereo not given) | 95.3% | 96.7 | 84.6 | 113% | 99.9 | 99.7% | 76.9% | 88.1 | 97.8% | 106% | 99.4% | 49% | 116% | 88.1% | 102% | 80.7 | 87.4% | 99.9% | 104% | 101
O=C1c2ccccc2C23C(=C(c4cncnc4)c4ccccc42)CCCN13 (stereo not given) | 102% | 97.4 | 107 | 108% | 104 | 90.9% | 92.6% | 98.9 | 96.8% | 121% | 101% | 102% | 94.7% | 101% | 104% | 91.6 | 95.9% | 102% | 108% | 98.6
CC(=O)OC[C@@]12Oc3c(cccc3-c3ccc(O)c4c3O[C@]3(COC(C)=O)C(=C4O)C(=O)C[C@H](C)[C@@H]3OC(C)=O)C(O)=C1C(=O)C[C@H](C)[C@@H]2OC(C)=O | 2.54% (active) | 25.9 | 33.1 | 8.14% (active) | 10.3 | -25.2% (active) | -7.22% (active) | 19.4 | 27.7% | -3.3% (active) | 20.7% | 11.6% | -15.5% (active) | 5.9% (active) | 11.9% | 17.2 | -21.9% (active) | 18.4% | -8.95% (active) | 21.8
COc1ccc(/C(=N\N=C(N)N)c2ccc(Cl)cc2)cc1OC | 87.2% | 88.6 | 79.6 | 69.1% | 78 | -0.241% (active) | 74.3% | 76.1 | 59.2% | 80% | 90.3% | 49.6% | 90% | 71% | 54.3% | 59.9 | 71.8% | 83% | 90.2% | 65.5
O=S(=O)(Oc1ccc(-c2cn3ccoc3n2)cc1)C1CCCCC1 | 102% | 86.7 | 101 | 105% | 100 | 99.9% | 87.9% | 99.4 | 100% | 103% | 107% | 89.5% | 103% | 105% | 122% | 108 | 93.8% | 97% | 106% | 104
C#Cc1nc(/C=C/C(=O)NO)cs1 | -86.7% (active) | 75.8 | 82.5 | 48.5% | 63.4 | -79.5% (active) | -60% (active) | 69.6 | -76.5% (active) | 79.8% | -59.8% (active) | 10.2% | -30.5% (active) | -48.6% (active) | -68.9% (active) | 52.9 | 46.3% | -87.3% (active) | 42.6% | 70.3
